OPRM1-OPRD1 ag – agonists of OPRM1-OPRD1 heterodimerization, primary screen, cell-based, luminescence. Mu-type opioid receptor (Homo sapiens) + Delta-type opioid receptor (Homo sapiens), …. cells. activation, % at 9.3 µM. 340,000 tested, 0.3% active. AID 504326, 2011; in the data active = activation above about 18%;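 note: 0% = vehicle-treated cells and 100% = reference agonist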
Target sequence (P35372 whole entry, looked up): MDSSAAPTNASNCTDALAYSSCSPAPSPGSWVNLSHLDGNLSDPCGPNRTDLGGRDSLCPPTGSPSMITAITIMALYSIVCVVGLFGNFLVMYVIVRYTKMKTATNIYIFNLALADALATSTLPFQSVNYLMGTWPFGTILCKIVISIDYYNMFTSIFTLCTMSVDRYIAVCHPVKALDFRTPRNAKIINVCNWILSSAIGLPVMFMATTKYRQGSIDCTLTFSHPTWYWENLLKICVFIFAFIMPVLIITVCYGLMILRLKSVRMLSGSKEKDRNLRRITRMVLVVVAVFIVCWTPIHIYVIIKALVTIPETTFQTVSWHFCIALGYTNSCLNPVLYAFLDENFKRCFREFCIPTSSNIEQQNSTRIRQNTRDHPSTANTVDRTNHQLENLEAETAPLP
Target sequence (P41143 whole entry, looked up): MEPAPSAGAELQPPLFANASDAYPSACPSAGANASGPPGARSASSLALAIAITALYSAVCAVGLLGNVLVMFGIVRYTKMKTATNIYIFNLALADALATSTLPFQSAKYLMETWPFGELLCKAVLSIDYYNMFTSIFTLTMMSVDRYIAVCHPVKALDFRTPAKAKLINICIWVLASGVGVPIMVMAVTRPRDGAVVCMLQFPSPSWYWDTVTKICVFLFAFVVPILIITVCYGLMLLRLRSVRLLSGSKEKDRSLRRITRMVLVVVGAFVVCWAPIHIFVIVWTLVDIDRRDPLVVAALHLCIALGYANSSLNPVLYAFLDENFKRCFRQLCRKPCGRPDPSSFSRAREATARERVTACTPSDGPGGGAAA
OPRM1-OPRD1 inv – inverse agonists of MOR-DOR heterodimerization, primary screen, cell-based, luminescence; cell-based MOR-DOR heterodimer luminescence, inverse agonism; Mu-type opioid receptor (Homo sapiens) + Delta-type opioid receptor (Homo sapiens), …; AID 504357, 2011; inhibition, % at 9.3 µM; 340,000 tested, 0.21% active; in the data active = inhibition above about 22%, passing the limit was not always enough;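 note: 0% = cells with DMSO and 100% = wells without cells with DMSO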
HTR5A inv ctr – HTR5A inverse agonists in luminescence cell assay, primary screen, counter-screen for OPRM1-OPRD1 heterodimer inverse agonist project, full-deck HTS. HTR5A cell line, inverse agonism. inhibition, % at 9.3 µM. 5-hydroxytryptamine receptor 5A (Homo sapiens), P47898. 340,000 tested, 0.083% active. AID 504634, 2011; in the data active = inhibition mostly above about 23%, no sharp cut-off; inactive = mostly below about 18%;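 note: 0% = cells with DMSO and 100% = no-cell wells with DMSO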
HTR5A ag ctr – HTR5A agonists in luminescence cell assay, primary screen, counter-screen for OPRM1-OPRD1 heterodimer agonist project, full-deck HTS | 5-hydroxytryptamine receptor 5A (Homo sapiens), P47898 | cell-based | activation, % at 9.3 µM | 340,000 tested, 0.61% active; in the data active = activation mostly above about 9.5%, no sharp cut-off; inactive = mostly below about 7.6%;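 note: 0% = cells with vehicle only and 100% = reference agonist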
MOR-DOR inv conf – inverse agonists of MOR-DOR heterodimerization, confirmation, cell-based, luminescence; shares compounds with OPRM1-OPRD1 inv; cells expressing OPRM1/OPRD1 heterodimer; inhibition, % at 9.3 µM; 580 tested, 20% active; in the data active = inhibition above about 32%;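 note: 0% = cells with DMSO and 100% = wells lacking cells with DMSO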
HTR5A inv ctr2 – HTR5A inverse agonists, counter-screen for OPRM1-OPRD1 inverse agonist project, cell-based, luminescence; HTR5A-expressing cells, inverse agonism; 580 tested, under 10 active; AID 504914, 2011; shares compounds with OPRM1-OPRD1 inv; inhibition, % at 9.3 µM; call rule not given here;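 note: 0% = cells with DMSO and 100% = no-cell wells with DMSO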
* marks the source's active call; other numbers are inactive results; i = inactive; · = no result given. In the library only some 1.1% were active in any assay of this set; here they are far more common.

SMILES	OPRM1-OPRD1 ag	OPRM1-OPRD1 inv	HTR5A inv ctr	HTR5A ag ctr	MOR-DOR inv conf	HTR5A inv ctr2
COC(=O)c1ccc(C)c(-n2c(=O)n(Cc3ccccc3)c(=O)c3[nH]cnc32)c1	-11.5	52.1*	24.0	-6.8	-45.8	9.1
CC/C(C)=N\N=C\c1c(O)n(CC)c2cc(C3=NNC(=O)CC3)ccc12	-6.7	30.7*	21.1	-4.7	49.9*	15.4
CN(C)CC(=O)c1ccc(-c2ccccc2)cc1	-6.1	33.5*	0.1	-1.0	-41.8	-12.0
COC(=O)C1(Cc2ccc3c(c2)CCC3)Cc2ccc3c(c2C1=O)CCC3 (configuration not stated)	3.6	-16.0	-20.8	5.4	·	·
COc1ccc(C(=O)NC(C)c2ccc(-n3ccnc3)cc2)cc1S(=O)(=O)N1CCOCC1 (configuration not stated)	-1.3	6.3	-16.8	2.0	·	·
CCC(=O)OCCNc1cc(Sc2nccn2C)c2nonc2c1[N+](=O)[O-]	-8.0	41.5*	15.4	-4.2	-47.1	-10.4
Cc1c(Cl)cccc1NC(=S)NCC(C)C	0.3	-2.5	-0.9	0.3	·	·
Cc1ccc(-n2c(C)c(C)c3c(N)ncnc32)cc1	0.0	0.1	-50.1	0.9	·	·
CC(=O)NC(Cc1ccccc1)C(C)=O (configuration not stated)	-3.3	15.6	4.7	-1.8	·	·
C=CCNC(=O)NC(=O)CSc1nnc(C(F)(F)F)n1C	-2.2	11.8	3.2	1.3	·	·
NC(=O)c1nsc(C(=O)N(Cc2ccccc2Cl)C(C(=O)NCC2CCCO2)c2ccc(O)cc2)c1N (configuration not stated)	-1.5	7.9	1.0	-0.4	·	·
O=C(c1cccc(S(=O)(=O)N2CCOCC2)c1)N1CCN(S(=O)(=O)c2cccs2)CC1	0.2	-0.8	0.0	0.0	·	·
COc1cccc(NC(=O)c2c(C)nn(-c3ccccc3)c2Cl)c1	-0.9	4.4	4.3	-1.3	·	·
CCN1CCN(S(=O)(=O)Cc2ccccc2Cl)CC1	-2.2	9.1	11.1	-4.3	·	·
CCn1cc(S(=O)(=O)Nc2cccnc2)cn1	-6.9	37.1*	6.7	-10.2	41.4*	-12.1
COc1ccc(C(=O)CNc2ccc(C)cc2C)cc1	-6.6	32.5*	-8.9	3.4	70.3*	1.9
COc1ccc(/C(C)=N/Nc2nncc3ccccc23)cc1	0.3	-1.4	-4.0	1.1	·	·
Cn1c(C(=O)N[C@@H](C(=O)O)c2ccccc2)cc2cc(F)ccc21	-3.0	15.1	-5.1	1.4	·	·
O=C(c1ccc(NS(=O)(=O)c2ccccc2)cc1)N1CCN(c2ccccc2)CC1	-0.9	4.9	-4.7	1.3	·	·
O=C(COC(=O)c1cnccn1)c1cccc([N+](=O)[O-])c1	-12.3	65.5*	-2.1	-7.9	-254.2	-45.5
Cc1ccc(NNC(=O)c2ccno2)cc1C	-12.1	60.9*	-3.4	6.3	-189.2	-27.2
Cc1ccc(OCCN2C(=O)C(=O)c3cccc(C)c32)cc1	-7.8	42.3*	1.5	-0.5	-29.1	-15.1
COc1ccc(S(=O)(=O)N2CCC(C(=O)N[C@@H](C)C(=O)NC3CC3)CC2)cc1	-1.6	8.1	-5.1	6.5	·	·
COC(=O)[C@@]12CCCCN1[C@H](c1ccc(-c3ccc(C(C)=O)cc3)cc1)[C@@H]1C(=O)N(C)C(=O)[C@@H]12	-1.1	5.2	-22.8	3.3	·	·
CCCNC(=O)c1nnsc1S(=O)(=O)c1ccc(Cl)cc1	-5.7	32.4*	10.7	-4.1	12.3	-5.2
SMILES	OPRM1-OPRD1 ag	OPRM1-OPRD1 inv	HTR5A inv ctr	HTR5A ag ctr	MOR-DOR inv conf	HTR5A inv ctr2
O=C(/C=C/c1cccc(Cl)c1)NCc1cccs1	-0.7	3.4	-0.9	-2.8	·	·
O=C(COC(=O)c1ccc(CO)cc1)c1ccc(S(=O)(=O)N2CCCCC2)cc1	-9.8	38.4*	21.5	-8.6	-351.8	-1.3
Cc1cc(-n2nc3ccccc3n2)c(O)c([N+](=O)[O-])c1	-4.7	25.8*	4.6	7.0	-17.5	19.2
O=C(COc1ccc(Br)cc1CO)Nc1ccc(S(=O)(=O)N2CCCCC2)cc1	4.9	-25.6	-6.6	1.8	·	·
COc1ccc(-c2nc(-c3cccs3)c(-c3cccs3)[nH]2)cc1OC	-5.0	29.8*	6.6	0.0	i	3.6
Cc1ccc(NNC(=O)c2c(C)noc2C)cc1Cl	-8.4	41.3*	2.6	-0.1	22.8	-0.6
O=C(O)CSc1ccc(NC(=O)Nc2ccccc2F)cc1	-3.6	20.1	-14.4	3.7	·	·
O=C(Oc1ccc(C(=S)N2CCOCC2)cc1)c1ccc([N+](=O)[O-])cc1[N+](=O)[O-]	-2.2	10.7	4.3	-1.2	·	·
CCOC(=O)C1Oc2ccccc2C(c2cccc3ccccc23)=C1C(=O)OC (configuration not stated)	-0.3	1.4	8.8	-2.5	·	·
CC(=O)/C=C1/C(=O)Nc2ccccc21	-14.1	73.5*	4.8	-2.0	71.5*	1.8
CC1(C)CC(=O)C(C2(O)C(=O)N(Cc3ccccc3)c3ccccc32)CO1 (configuration not stated)	-5.8	28.6	18.1	-6.9	·	·
CC(C)c1ccc(NC(=O)CNCC(c2ccccc2)N(C)C)cc1 (configuration not stated)	0.3	-1.4	-1.2	-5.9	·	·
CC(=O)Oc1ccc(OC(C)=O)c(SCCCCCN2CCOCC2)c1	-5.5	29.4*	-9.5	2.2	-13.9	-3.4
COCc1cc(C)nc2sc(C(=O)N3CCCCC3)c(N)c12	-7.4	38.5*	11.5	0.8	i	13.3
CCOC(=O)c1ccc(CC(=O)c2oc3cc(O)ccc3c2C)o1	-5.9	34.5*	-8.7	-0.7	27.5	-2.3
CC(=O)c1cccc(NC(=O)CN2C(=S)NC(C)(C)CC2C)c1 (configuration not stated)	-0.8	3.8	9.5	-0.8	·	·
Cc1ccc(Cl)c2c1NC(=O)C2(O)CC(=O)c1ccccc1O (configuration not stated)	-14.9	80.3*	27.4	-3.9	75.5*	-9.5
Cc1ccccc1N=C1C(=O)Nc2ccccc21	-10.9	56.3*	6.3	-1.6	-128.4	4.9

Compound activity from PubChem.
